PubChem BioAssay (NCATS)
Where “and” joins values, the source holds several entries; their conditions need not be identical. Equal entries are not always repeated. Results filed as inconclusive are left out. Where a structure was tested more than once in an assay, its records may differ in their call. Calls of active or inactive are those of the source. Unless noted, calls follow the shape of the dose curve; as a rule, active = well fitted inhibition curve with a large enough effect; inconclusive = small, poorly fitted or top-dose-only effect; inactive = flat fitted curve, though single readings scatter.

Legend:
[1] = Drug repurposing screens with cells derived from glioblastoma tumor samples (AID 1345199); conditions: GBM patient neurospheres viability, ATP luminescence, 48 h; also: nearly all actives have a fitted effect of over 40% in size; also: potency is read from the fitted curve at half-maximal effect; as to activity, negative = cell killing: % is scaled to controls: 0 for no effect and ±100 for the full control effect
Summary of the method: (§1)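 Four patient lines of CD133+ GBM neurospheres were screened at several concentrations; hits were retested in those lines plus three slower-growing GBM lines, using 48-hour treatment and ATP-based viability.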

astro = control astrocytes; experiment: as above; conditions: viability, ATP luminescence, 48 h; series mostly up to 45.9 µM
Summary of the method: as §1

[2] = qHTS assay for small molecule activators of the human pregnane X receptor (PXR) signaling pathway (AID 720659; call rule not given here; also: 0% is about no effect); conditions: DPX-2 HepG2 CYP3A4-luciferase, 24 h; series mostly up to 92.3 µM
[3] = target: Nuclear receptor subfamily 1 group I member 2 (Rattus norvegicus) (UniProt Q9R1A7); experiment: qHTS assay for small molecule activators of the rat pregnane X receptor (rPXR) signaling pathway (AID 651751; call rule not given here; also: 0% is about no effect); conditions: rPXR reporter cells, luciferase (One-Glo), 24 h
[4] = at 45.9 µM (top of the series), tumour line B
[5] = at 45.9 µM (top of the series), tumour line D
[6] = at 46 µM (top of the series), tumour line A
[7] = at 46.1 µM (top of the series), tumour line C

Sequence of Nuclear receptor subfamily 1 group I member 2 (Rattus norvegicus) (Q9R1A7 whole entry, looked up): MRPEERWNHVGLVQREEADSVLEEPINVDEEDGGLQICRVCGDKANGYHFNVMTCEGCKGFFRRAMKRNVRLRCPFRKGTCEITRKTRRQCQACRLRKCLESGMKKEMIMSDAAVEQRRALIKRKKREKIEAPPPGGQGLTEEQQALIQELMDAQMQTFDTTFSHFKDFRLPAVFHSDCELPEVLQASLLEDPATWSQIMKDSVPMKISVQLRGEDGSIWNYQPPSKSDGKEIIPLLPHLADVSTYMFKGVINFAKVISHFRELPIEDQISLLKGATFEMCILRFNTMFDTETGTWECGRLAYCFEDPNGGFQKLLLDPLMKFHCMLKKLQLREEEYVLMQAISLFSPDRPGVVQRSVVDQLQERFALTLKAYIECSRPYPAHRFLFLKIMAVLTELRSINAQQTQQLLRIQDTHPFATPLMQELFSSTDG

ClC(Cl)(Cl)Cl
inactive: activity, negative = cell killing [1, 4] -3.78% | activity, negative = cell killing [1, 5] 4.09% | activity, negative = cell killing [1, 6] -14.3% | activity, negative = cell killing [1, 7] -6.14% | Potency (astro) | outcome [2]

O=C1C[C@@H]2OCC=C3CN4CC[C@]56c7ccccc7N1[C@H]5[C@H]2[C@H]3C[C@H]46 (tested in a mixture with another compound)
inactive: activity, negative = cell killing [1, 4] -8.18% and -6.54% | activity, negative = cell killing [1, 5] -14.5% and -6.5% | activity, negative = cell killing [1, 7] 1.96% and -18.9% | Potency (astro)
active: Potency ([1]; tumour line A) 20 µM

CC(C)(O)[C@@H]1[C@H]2OC(=O)[C@@H]1[C@]1(O)C[C@H]3O[C@]34C(=O)O[C@H]2[C@]14C
inactive: activity, negative = cell killing [1, 4] -2.1% and -10.8% | activity, negative = cell killing [1, 5] 11.7% and -21% | activity, negative = cell killing [1, 6] -37.4% and -27.2% | activity, negative = cell killing [1, 7] -9.46% and -22% | Potency (astro)

CCCC(C)(COC(N)=O)COC(=O)NC1CC1 (centres undefined)
inactive: activity, negative = cell killing [1, 4] -5.97% | activity, negative = cell killing [1, 5] -18% | activity, negative = cell killing [1, 6] -25.6% | activity, negative = cell killing [1, 7] -16.6% | Potency (astro)

O=C/C=C/c1ccccc1
inactive: activity, negative = cell killing [1, 4] 0.0687% | activity, negative = cell killing [1, 5] -9.63% | activity, negative = cell killing [1, 6] -23.4% | activity, negative = cell killing [1, 7] 1.48% | Potency (astro) | max response [3] -2.3% and 9.18% | outcome [2]

CCCCCl
inactive: activity, negative = cell killing [1, 4] -5.4% | activity, negative = cell killing [1, 5] -17.7% | activity, negative = cell killing [1, 6] -20.4% | activity, negative = cell killing [1, 7] 7.44% | Potency (astro) | max response [3] -2.58% | outcome [2]

OC[C@@H](O)[C@H]1O[C@@H]2O[C@@H](C(Cl)(Cl)Cl)O[C@@H]2[C@H]1O
inactive: activity, negative = cell killing [1, 4] -12.9% | activity, negative = cell killing [1, 5] -1.55% | activity, negative = cell killing [1, 6] -29.4% | activity, negative = cell killing [1, 7] 7.8% | Potency (astro)

CCC1(C)CC(=O)NC(=O)C1
inactive: activity, negative = cell killing ([1]; at 20 µM (top of the series), tumour line C) -7.73% | activity, negative = cell killing ([1]; at 21.2 µM (top of the series), tumour line B) -6.36% | activity, negative = cell killing ([1]; at 21.2 µM (top of the series), tumour line D) -5.16% | activity, negative = cell killing ([1]; at 21.3 µM (top of the series), tumour line A) -9.96% | Potency (astro)

Clc1ccccc1Cl
inactive: activity, negative = cell killing [1, 4] -2.22% | activity, negative = cell killing [1, 5] -8.63% | activity, negative = cell killing [1, 6] -3.16% | activity, negative = cell killing [1, 7] -0.0025% | Potency (astro) | max response [3] 6.34% | outcome [2]

CNC(C)C(O)c1ccc(O)cc1 (centres undefined)
inactive: activity, negative = cell killing [1, 4] -14.1% and -15.9% | activity, negative = cell killing [1, 5] 3.04% and 6.23% | activity, negative = cell killing [1, 6] -17.8% and -27.7% | activity, negative = cell killing [1, 7] -5.67% and -20.1% | Potency (astro)

[S]=[Sb](=[S])[S][Sb](=[S])=[S]
inactive: activity, negative = cell killing [1, 4] -4.98% | activity, negative = cell killing [1, 5] -5.67% | activity, negative = cell killing [1, 6] -28.3% | activity, negative = cell killing [1, 7] -1.84% | Potency (astro)

O[C@H]1[C@H]2[C@H](O)CCCN2C[C@H]1O
inactive: activity, negative = cell killing [1, 4] 0.771% | activity, negative = cell killing [1, 5] -7.2% | activity, negative = cell killing [1, 6] -40.5% | activity, negative = cell killing [1, 7] -19.9% | Potency (astro)

CCC1(c2ccccc2)C(=O)NC(=O)N(C)C1=O (centres undefined)
inactive: activity, negative = cell killing [1, 4] -7.4% | activity, negative = cell killing [1, 5] -10.2% | activity, negative = cell killing [1, 6] -23% | activity, negative = cell killing [1, 7] 7.87% | Potency (astro)

C[C@]12CC[C@H](OS(=O)(=O)O)CC1=CC[C@@H]1[C@@H]2CC[C@]2(C)C(=O)CC[C@@H]12
inactive: activity, negative = cell killing [1, 4] 3.89% | activity, negative = cell killing [1, 5] -2.35% | activity, negative = cell killing [1, 6] -29.4% | activity, negative = cell killing [1, 7] -15.3% | Potency (astro)

C=C[C@H]1CN2CC[C@H]1C[C@H]2[C@H](OC(=O)OCC)c1ccnc2ccc(OC)cc12
active: Potency ([1]; tumour line A) 10 µM
inactive: activity, negative = cell killing [1, 4] -6.26% | activity, negative = cell killing [1, 5] -11.2% | activity, negative = cell killing [1, 7] 18.3% | Potency (astro)

CN[C@H]1C[C@@H](N)[C@H](O)[C@@H](O[C@@H]2O[C@H](CO)[C@H](O)[C@@H]3OC4(O[C@H]23)O[C@H](C(N)CO)[C@H](O)[C@H](O)[C@H]4O)[C@@H]1O (some centres undefined)
inactive: activity, negative = cell killing [1, 6] -23.6%

Clc1ccc(C(Cn2ccnc2)OCc2csc3c(Cl)cccc23)c(Cl)c1 (centres undefined)
active: Potency ([1]; tumour line A) 12.6 µM

CCOP(=O)(OCC)O/C(=C/Cl)c1ccc(Cl)cc1Cl
active: Potency ([1]; tumour line A) 12.6 µM

C[N+]1(C)[C@@H]2CC[C@H]1CC(OC(=O)c1c[nH]c3ccccc13)C2 (some centres undefined)
inactive: activity, negative = cell killing [1, 4] -23.1% | activity, negative = cell killing [1, 7] -27.7% | Potency (astro)

C[C@@H]([C@H](O)c1ccccc1)N(C)C
inactive: activity, negative = cell killing [1, 4] -6.97% | activity, negative = cell killing [1, 5] -5.32% | Potency (astro)

CCN1C[C@]2(COC)[C@H](O)C[C@H](OC)[C@@]34[C@@H]5C[C@@]6(O)[C@H](OC(=O)c7ccccc7)[C@@H]5[C@@](OC(C)=O)([C@@H]([C@H](OC)[C@H]23)[C@@H]14)[C@@H](O)[C@@H]6OC
inactive: activity, negative = cell killing [1, 4] -6.48% | activity, negative = cell killing [1, 5] -4.25% | activity, negative = cell killing [1, 7] 8.16% | Potency (astro)

OC[C@@H](O)[C@H]1O[C@@H]2O[C@H](C(Cl)(Cl)Cl)O[C@@H]2[C@H]1O
inactive: activity, negative = cell killing [1, 4] -1.98% | activity, negative = cell killing [1, 5] -2.86% | activity, negative = cell killing [1, 7] -11.5% | Potency (astro)
